Experimental data from PubChem BioAssay (NCI).
The panel holds about 83,000 compounds, 20% with a hit somewhere; the sample as a whole holds those more often.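 Activity criterion: percent growth below 10, measured after cells in 96-well plates were exposed to a single compound concentration for 48 hours.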 Calls of active or inactive are those of the source.

Columns and labels:
Experiment in all cases: NCI-60 one-dose screen, 48 h (100 = growth as untreated, 0 = no growth, -100 = all killed)
Details in all cases: 10 µM unless noted
[1] = system: NCI-H23 lung
[2] = system: NCI-H226 lung
[3] = system: NCI-H322M lung
[4] = system: HOP-62 NSCLC
[5] = system: NCI-H460 lung
[6] = system: HOP-92 NSCLC
[7] = system: NCI-H522 lung
[8] = system: A549/ATCC NSCLC
[9] = system: 786-0 renal
[10] = system: COLO 205 colon

SMILES | growth [1] | growth [2] | growth [3] | growth [4] | growth [5] | growth [6] | growth [7] | growth [8] | growth [9] | growth [10]
N#C/C(Sc1nc2sc3c(c2c(=O)n1Cc1ccccc1)CCCC3)=C1/SC=C(c2ccc(Cl)cc2)N1c1ccccc1 | 86.6% (inactive) | 106% (inactive) | 84.5% (inactive) | 78.8% (inactive) | 90.6% (inactive) | 68.6% (inactive) | 89.7% (inactive) | 100% (inactive) | 87.4% (inactive) | 104% (inactive)
Cc1cc(=O)oc2cc(Oc3nc(-c4ccccc4)cn4c(-c5ccccc5)cnc34)ccc12 | 62.4% (inactive) | 44.6% (inactive) | 86% (inactive) | 68.7% (inactive) | 64% (inactive) | 22.4% (inactive) | – | 56.1% (inactive) | 67.3% (inactive) | 70.5% (inactive)
COc1ccc(Nc2nc(Nc3cc(C)[nH]n3)c3cc(OC)c(OC)cc3n2)cc1 | -74.7% [20 µM] (active) | -47.2% [20 µM] (active) | -100% [20 µM] (active) | -73.3% [20 µM] (active) | -75.9% [20 µM] (active) | -84.6% [20 µM] (active) | – | -61.2% [20 µM] (active) | -83.3% [20 µM] (active) | -61% [20 µM] (active)
C=C(C)[C@@H]1CC[C@]2(C#N)CC[C@]3(C)[C@H](CC[C@@H]4[C@@]5(C)CCCNC(C)(C)[C@@H]5CC[C@]43C)[C@@H]12 | 82.7% (inactive) | 96.6% (inactive) | 88.7% (inactive) | 113% (inactive) | 11.1% (inactive) | 51% (inactive) | – | 73.2% (inactive) | 84.5% (inactive) | -67.8% (active)
CCOC(=O)C1=C(c2ccccc2)N=C2N(c3ccccc3)N=C(C(C)=O)N2C1c1ccc(Br)cc1 (stereo not drawn) | 94.3% (inactive) | 96.1% (inactive) | 95.3% (inactive) | 103% (inactive) | 98% (inactive) | 89.5% (inactive) | 95.3% (inactive) | 91.2% (inactive) | 100% (inactive) | 124% (inactive)
Oc1ccc(Cc2ccc(O)c3ncccc23)c2cccnc12 | 9.78% (active) | 12.1% (inactive) | 9.39% (active) | -2.91% (active) | 7.23% (active) | -25.9% (active) | – | 7.38% (active) | 19% (inactive) | 71% (inactive)
COC(=O)c1c(C)nc(C)c2c1C(=O)C(Br)=C(NCCCCO)C2=O | 51.1% (inactive) | 96.7% (inactive) | 75.5% (inactive) | 114% (inactive) | 40% (inactive) | 140% (inactive) | – | 75.1% (inactive) | 89.2% (inactive) | 17% (inactive)
Nc1n[nH]c2cccc(C#Cc3cccc(C(=O)Nc4ccc(Cl)c(C(F)(F)F)c4)c3)c12 | 59.1% (inactive) | 36% (inactive) | 77% (inactive) | 67.5% (inactive) | 64.3% (inactive) | 20.1% (inactive) | – | 71.3% (inactive) | 76.6% (inactive) | 29.3% (inactive)
CN1CCN(c2ccc(Nc3ncc4[nH]c(=O)n(Cc5ccccc5N)c4n3)cc2)CC1 | 97.5% (inactive) | 80.3% (inactive) | 100% (inactive) | 77.8% (inactive) | 102% (inactive) | 85.5% (inactive) | – | 97.5% (inactive) | 84.1% (inactive) | 107% (inactive)
[2H]C([2H])([2H])Oc1ccc(/C=C/C(=O)/C=C(O)/C=C/c2ccc(OC([2H])([2H])[2H])c(OC([2H])([2H])[2H])c2)cc1OC([2H])([2H])[2H] | 34.3% (inactive) | 70.6% (inactive) | 103% (inactive) | 47.7% (inactive) | 46.7% (inactive) | 72.7% (inactive) | – | 32.4% (inactive) | 48.9% (inactive) | 30.4% (inactive)
Oc1cccc(-c2nc(-c3n[nH]c(=S)n3-c3ccccc3)cc3c2[nH]c2ccccc23)c1 | 43.3% (inactive) | – | 13.7% (inactive) | 28.4% (inactive) | 8.82% (active) | 63.3% (inactive) | -28.3% (active) | 48.3% (inactive) | 18.4% (inactive) | 68% (inactive)
COc1cc(C(=O)c2c(-c3ccccc3)oc3ccccc23)cc(OC)c1O | 43.2% (inactive) | – | 53.4% (inactive) | 38.2% (inactive) | 13.9% (inactive) | 55.4% (inactive) | 40.2% (inactive) | 47.3% (inactive) | 35.6% (inactive) | 123% (inactive)
COc1ccc(-c2csc(NC(=O)CSc3nc(C)cc(=O)[nH]3)n2)cc1 | 91.1% (inactive) | – | 106% (inactive) | 118% (inactive) | 107% (inactive) | 95.5% (inactive) | 86.7% (inactive) | 104% (inactive) | 102% (inactive) | 116% (inactive)
CC(=O)O[C@H]1CC[C@@]2(C)C(=CC[C@@H]3[C@@H]2CC[C@]2(C)C(Cl)=C(c4nc5ccc(Cl)cn5c4NC(C)(C)C)C[C@@H]32)C1 | 88.1% (inactive) | – | 96.1% (inactive) | 90.8% (inactive) | 99.9% (inactive) | 15.6% (inactive) | 86.8% (inactive) | 89.5% (inactive) | 85% (inactive) | 103% (inactive)
CC(=O)OCC(=O)O[C@@H]1C[C@]2(C(C)C)O[C@@]1(C)[C@@H]1CC[C@@H](C)[C@H]1[C@@H]2OC(=O)/C=C/c1ccccc1 | 89.7% (inactive) | – | 84.8% (inactive) | 86.7% (inactive) | 90.2% (inactive) | 67.4% (inactive) | 78.1% (inactive) | 71.7% (inactive) | 66.3% (inactive) | 97.5% (inactive)
C=C(CNCCO)[C@@H]1CC[C@]2(CO)CC[C@]3(C)[C@H](CC[C@@H]4[C@@]5(C)CCC(NCCO)C(C)(C)[C@@H]5CC[C@]43C)[C@@H]12 (stereo partly drawn) | 95.5% (inactive) | – | 89.2% (inactive) | 93.4% (inactive) | 50.3% (inactive) | 65.5% (inactive) | 66.6% (inactive) | 61.4% (inactive) | 67.4% (inactive) | 62.5% (inactive)
COc1ccc(-c2ccc(-c3ccc(C(=N)N)o3)o2)cc1 | 35.6% (inactive) | – | 56.1% (inactive) | 46.4% (inactive) | 0.541% (active) | 27% (inactive) | – | 1.8% (active) | 21.9% (inactive) | -45.8% (active)
Cc1ccc(-c2nc(C#N)c(S(=O)(=O)n3nc(C)cc3N)o2)cc1 | 90.7% (inactive) | – | 91% (inactive) | 103% (inactive) | 99.7% (inactive) | 72.8% (inactive) | -15.8% (active) | 99.4% (inactive) | 78% (inactive) | -32.3% (active)
Cc1cccc(C)c1NC(=O)Nc1ccccc1 | 88.4% (inactive) | – | 80.3% (inactive) | 95.8% (inactive) | 44% (inactive) | 128% (inactive) | 49.4% (inactive) | 86.8% (inactive) | 110% (inactive) | 102% (inactive)
CCN(CC)CCCNc1cc(OC)cc2cccnc12 | 99.3% (inactive) | – | 107% (inactive) | 102% (inactive) | 105% (inactive) | 124% (inactive) | 94.7% (inactive) | 108% (inactive) | 102% (inactive) | 83.9% (inactive)
CCOC(=O)C1=C(C)N(C)C(=O)N(C)C1c1ccccc1 (stereo not drawn) | 96.7% (inactive) | – | 98.6% (inactive) | 81.7% (inactive) | 101% (inactive) | 78.5% (inactive) | 86.9% (inactive) | 104% (inactive) | 100% (inactive) | 98.5% (inactive)
CCN1C(=O)N(CC)C2C1NN=c1s/c(=C\c3ccc(F)cc3)c(=O)n12 (stereo not drawn) | 39.3% (inactive) | – | 44.2% (inactive) | 39.3% (inactive) | 5.08% (active) | 43.6% (inactive) | -5.22% (active) | 15.5% (inactive) | 35% (inactive) | 5.08% (active)
Nc1ccc(Cl)c2c(=O)c3ccccc3[nH]c12 | 71.3% (inactive) | – | 99.8% (inactive) | 105% (inactive) | 91.2% (inactive) | 99.4% (inactive) | 69.8% (inactive) | 80% (inactive) | 77.4% (inactive) | 90.7% (inactive)
COC(=O)[C@H](C)NC(=O)[C@@H]1CCCN1C(=O)CNC(=O)[C@H](C)N | 105% (inactive) | – | 96.5% (inactive) | 114% (inactive) | 106% (inactive) | 89% (inactive) | – | 106% (inactive) | 98% (inactive) | 104% (inactive)
COc1ccc(C(=O)/C=C/c2ccc(Cl)cc2)cc1S(N)(=O)=O | 87.8% (inactive) | – | 29.1% (inactive) | 53.6% (inactive) | 65.8% (inactive) | -26.6% (active) | 56.9% (inactive) | 54.5% (inactive) | -30.7% (active) | 60.6% (inactive)
CCCCCCCCCCCCCC[n+]1ccc2c(C)c3c(c(C)c2c1)c1cc(O)ccc1n3CC | -64% (active) | – | -62% (active) | -57.1% (active) | -67.7% (active) | -84.4% (active) | -42.9% (active) | 7.99% (active) | -73.4% (active) | -69.9% (active)
O=C(OCc1ccc2c(Br)cc(Br)c(O)c2n1)N1CCN(C(=O)c2cc3ccccc3[nH]2)CC1 | 39.4% (inactive) | – | 44.9% (inactive) | 23.3% (inactive) | 12% (inactive) | 25.7% (inactive) | 37.5% (inactive) | 12.7% (inactive) | 49.3% (inactive) | 50.6% (inactive)
